Data from PubChem BioAssay (NCATS).
Several values for one entry are separate records, joined by “and”; a condition that tells them apart may be missing. Equal entries are not always repeated. Results filed as inconclusive are left out. Activity calls are given as the source filed them. Unless noted, the call rests on the fitted dose curve; in most records, active means well fitted curve in the direction sought with a large enough effect; inconclusive means small, poorly fitted or top-dose-only effect, or another doubt; inactive means no such curve, though single readings can be large; an effect the other way counts as inactive or inconclusive.

What was measured:
[1] = biological target: Cytochrome P450 1A2 (Homo sapiens) (UniProt P05177); assay: p450-cyp1a2 (AID 410; calls by dose curve; further: potency means the concentration at half of the fitted maximal effect)
Sequence of Cytochrome P450 1A2 (Homo sapiens) (P05177 whole entry, looked up): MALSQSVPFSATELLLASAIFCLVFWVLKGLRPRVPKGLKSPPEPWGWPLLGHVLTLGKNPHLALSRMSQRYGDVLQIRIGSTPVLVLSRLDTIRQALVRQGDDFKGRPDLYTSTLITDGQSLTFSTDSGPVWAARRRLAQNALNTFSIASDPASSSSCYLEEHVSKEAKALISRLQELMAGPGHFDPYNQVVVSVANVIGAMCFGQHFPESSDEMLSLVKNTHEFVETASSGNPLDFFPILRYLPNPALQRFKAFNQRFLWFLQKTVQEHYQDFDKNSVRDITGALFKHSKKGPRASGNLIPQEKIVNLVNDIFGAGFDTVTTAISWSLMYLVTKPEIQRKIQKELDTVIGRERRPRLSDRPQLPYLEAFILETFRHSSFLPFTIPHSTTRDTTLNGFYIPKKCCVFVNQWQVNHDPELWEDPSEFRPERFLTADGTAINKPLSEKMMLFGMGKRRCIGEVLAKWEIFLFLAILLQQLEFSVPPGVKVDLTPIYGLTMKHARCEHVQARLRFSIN
Procedure, shortened: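 Inhibition was calculated relative to 57 uM furafylline (full inhibition). The reaction used human CYP1A2 at 20nM with Luciferin-ME at its Km, 100uM, driven by an NADPH-regenerating system for 60 min at room temperature.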

[2] = NFAT Signaling Pathway (AID 444; active means well fitted curve in either direction with a large enough effect, not every such curve was filed as active;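 further: carbachol stimulus at about its EC50 of 1 µM final; on the % scale 0 is the no-effect control and ±100 the full control effect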); settings: Jurkat NFAT-bla M1, carbachol, beta-lactamase ratio, 5 h; at 38 µM (top of the series)
Procedure, shortened: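 Read-out: CCF4 FRET ratio (460 nm/530 nm) after 1 h RT dye loading, used for %activity and AC50 from titration series. Cells: Jurkat NFAT-β-lactamase/M1 line, treated with compound plus 1 uM carbachol for 5 h, 37 °C.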

[3] = biological target: Glucocorticoid receptor (Homo sapiens) (UniProt P04150); assay: GR-GFP Redistribution (AID 450;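 active means compounds whose dose series gives a full or clear partial fitted curve of increased nuclear translocation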; further: potency means the concentration at half of the fitted maximal effect); settings: U2OS GR-GFP nuclear translocation, laser cytometry, 2 h
Sequence of Glucocorticoid receptor (Homo sapiens) (P04150 whole entry, looked up, the tested form may be a part): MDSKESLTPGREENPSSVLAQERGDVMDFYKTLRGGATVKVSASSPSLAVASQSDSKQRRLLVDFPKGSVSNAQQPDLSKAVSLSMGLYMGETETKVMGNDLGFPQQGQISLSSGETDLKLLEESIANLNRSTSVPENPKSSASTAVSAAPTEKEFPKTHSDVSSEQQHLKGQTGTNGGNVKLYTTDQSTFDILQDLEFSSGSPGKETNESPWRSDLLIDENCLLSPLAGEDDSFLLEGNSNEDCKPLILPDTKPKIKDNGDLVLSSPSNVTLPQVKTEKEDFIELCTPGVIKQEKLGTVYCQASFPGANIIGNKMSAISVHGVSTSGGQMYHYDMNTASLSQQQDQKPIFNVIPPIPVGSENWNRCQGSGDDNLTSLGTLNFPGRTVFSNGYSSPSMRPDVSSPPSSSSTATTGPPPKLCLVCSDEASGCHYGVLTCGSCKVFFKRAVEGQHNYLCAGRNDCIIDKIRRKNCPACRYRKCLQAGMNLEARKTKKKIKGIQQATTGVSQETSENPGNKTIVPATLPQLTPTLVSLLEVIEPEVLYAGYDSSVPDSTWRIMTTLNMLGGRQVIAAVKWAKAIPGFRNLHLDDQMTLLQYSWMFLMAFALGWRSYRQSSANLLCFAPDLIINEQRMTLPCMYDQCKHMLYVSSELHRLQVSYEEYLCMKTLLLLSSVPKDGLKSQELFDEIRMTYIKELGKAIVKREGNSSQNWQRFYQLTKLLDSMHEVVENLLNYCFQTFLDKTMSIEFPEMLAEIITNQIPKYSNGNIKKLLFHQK

[4] = biological target: Glucocorticoid receptor (Homo sapiens) (UniProt P04150); assay: GR-EFC Redistribution (AID 451; calls by dose curve; further: potency means the concentration at half of the fitted maximal effect); settings: CHO-K1 GR-EFC translocation, beta-gal luminescence, 2 h
Procedure, shortened: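 Translocation of GR-ED fusion to nuclear EA restores b-gal, read by luminescence after 1 h room-temperature detection. Engineered CHO-K1 biosensor cells, 1,000/well, exposed 2 h at 37 C to titrations up to 46 uM final.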

[5] = biological target: Mitogen-activated protein kinase 10 (Mus musculus) (UniProt Q61831); assay: JNK3 AlphaScreen Assay (AID 530; active means well fitted curve in either direction with a large enough effect, not every such curve was filed as active;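 further: kinase came from lysate of stimulated human HepG2 cells; potency means the concentration at half of the fitted maximal effect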)
Procedure, shortened: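 Room-temperature AlphaScreen kinase assay; pre-activated HepG2 lysate as JNK3 source, biotin-GST-cJun(1-79) substrate, 10 uM ATP, compound 15 min preincubation.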

[6] = biological target: 3',5'-cyclic-AMP phosphodiesterase 4B (Homo sapiens) (UniProt Q07343); assay: qHTS Assay for Inhibitors of PDE-IV (AID 607; active means well fitted activation curve with a large enough effect in the main read-out, with a control signal flat, not every such curve was filed as active; further: % of control where 0% means no effect)
Sequence of 3',5'-cyclic-AMP phosphodiesterase 4B (Homo sapiens) (Q07343 whole entry, looked up): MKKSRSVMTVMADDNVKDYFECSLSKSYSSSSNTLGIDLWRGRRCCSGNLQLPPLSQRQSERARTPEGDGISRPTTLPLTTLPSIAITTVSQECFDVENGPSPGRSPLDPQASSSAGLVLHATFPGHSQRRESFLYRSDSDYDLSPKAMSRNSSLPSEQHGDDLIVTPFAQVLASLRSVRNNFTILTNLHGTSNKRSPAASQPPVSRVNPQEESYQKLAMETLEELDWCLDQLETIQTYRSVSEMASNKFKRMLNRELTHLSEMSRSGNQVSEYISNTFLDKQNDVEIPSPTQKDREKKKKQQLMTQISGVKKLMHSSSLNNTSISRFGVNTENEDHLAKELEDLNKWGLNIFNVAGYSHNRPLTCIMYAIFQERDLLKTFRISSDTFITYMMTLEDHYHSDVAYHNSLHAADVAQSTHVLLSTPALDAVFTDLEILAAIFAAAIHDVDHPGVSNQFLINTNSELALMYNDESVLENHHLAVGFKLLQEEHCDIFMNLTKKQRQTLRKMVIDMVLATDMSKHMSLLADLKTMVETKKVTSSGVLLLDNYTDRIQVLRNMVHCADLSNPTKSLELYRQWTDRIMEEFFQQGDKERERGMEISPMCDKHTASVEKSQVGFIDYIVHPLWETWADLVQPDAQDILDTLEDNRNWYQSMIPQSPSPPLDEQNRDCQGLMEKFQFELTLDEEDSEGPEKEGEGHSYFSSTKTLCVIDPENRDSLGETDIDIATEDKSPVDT
Procedure, shortened: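 The readout is membrane depolarisation from a cAMP-sensing CNG channel, detected with a potential dye at ex 535/em 590. Cells were HEK293-derived (endogenous PDE-IV) at 1000 cells/well, titrated up to 22.9 uM final.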

[7] = biological target: Guanine nucleotide-binding protein G(i) subunit alpha-1 (Homo sapiens) (UniProt P63096); assay: qHTS Assay for Inhibitors of RGS12 GoLoco Motif Activity (Green Fluorophore) (AID 879);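 further: 0% = labeled peptide with Gαi1 and full inhibition = labeled peptide alone without protein; negative values mean loss of peptide binding seen as reduced polarization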
Procedure, shortened: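 Fluorescence polarization assay: 50 nM Gαi1 with 10 nM FITC-labeled RGS12 GoLoco peptide in 10 mM Tris pH 7.5, 150 mM NaCl, 0.1 mM GDP, 0.05% NP40, 10 min at room temperature with compound.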

[8] = biological target: Cytochrome P450 2C9 (Homo sapiens) (UniProt P11712); assay: qHTS Assay for Inhibitors and Substrates of Cytochrome P450 2C9 (AID 883); further: on the % scale 0 is the no-effect control and ±100 the full control effect; nearly all actives have a fitted effect of over 60% in size
Sequence of Cytochrome P450 2C9 (Homo sapiens) (P11712 whole entry, looked up): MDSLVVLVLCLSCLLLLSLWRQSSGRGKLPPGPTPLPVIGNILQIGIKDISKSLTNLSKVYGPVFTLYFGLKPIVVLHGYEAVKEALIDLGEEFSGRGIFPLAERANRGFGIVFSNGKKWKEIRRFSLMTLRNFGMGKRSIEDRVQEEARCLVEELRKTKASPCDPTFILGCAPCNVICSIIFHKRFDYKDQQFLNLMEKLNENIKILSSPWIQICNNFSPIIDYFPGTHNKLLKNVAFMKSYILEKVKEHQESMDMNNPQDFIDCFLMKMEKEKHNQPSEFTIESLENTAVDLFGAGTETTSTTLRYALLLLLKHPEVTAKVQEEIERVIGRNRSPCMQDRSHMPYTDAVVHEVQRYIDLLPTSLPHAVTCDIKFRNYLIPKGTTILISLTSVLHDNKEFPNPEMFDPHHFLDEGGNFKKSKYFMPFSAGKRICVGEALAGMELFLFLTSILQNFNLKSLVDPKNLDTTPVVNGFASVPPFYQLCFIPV
Procedure, shortened: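 Inhibition of CYP2C9 is scored as loss of luminescence, with 57uM sulphaphenazole defining 100% inhibition. Substrate Luciferin-H is used at 100uM, equal to its KM; enzyme at 10nM in 25mM KPO4, 60 min at 37C with NADPH regeneration.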

[9] = biological target: Cytochrome P450 3A4 (Homo sapiens) (UniProt P08684); assay: qHTS Assay for Activators of Cytochrome P450 3A4 (AID 885); further: nearly all actives have a fitted effect of over 65% in size
Sequence of Cytochrome P450 3A4 (Homo sapiens) (P08684 whole entry, looked up): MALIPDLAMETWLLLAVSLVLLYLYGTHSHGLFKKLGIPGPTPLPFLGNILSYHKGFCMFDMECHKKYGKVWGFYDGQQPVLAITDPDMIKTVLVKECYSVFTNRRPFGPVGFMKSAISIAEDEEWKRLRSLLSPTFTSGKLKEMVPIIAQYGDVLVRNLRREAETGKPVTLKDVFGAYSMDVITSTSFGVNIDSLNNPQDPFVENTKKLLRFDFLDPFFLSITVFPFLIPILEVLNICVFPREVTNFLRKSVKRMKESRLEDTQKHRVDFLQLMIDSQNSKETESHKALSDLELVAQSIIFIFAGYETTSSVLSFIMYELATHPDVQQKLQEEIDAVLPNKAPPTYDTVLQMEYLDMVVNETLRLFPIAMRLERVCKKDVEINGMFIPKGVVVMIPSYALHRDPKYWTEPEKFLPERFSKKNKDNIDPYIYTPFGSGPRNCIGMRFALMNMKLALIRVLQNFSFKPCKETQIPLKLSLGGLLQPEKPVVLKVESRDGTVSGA
Procedure, shortened: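 Steps: enzyme/substrate mix dispensed; compound added, 10 min RT; NADPH regeneration solution added, 60 min RT; luciferin detection buffer stops reaction; 20 min later luminescence measured.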

[10] = biological target: Cytochrome P450 2D6 (Homo sapiens) (UniProt P10635); assay: qHTS Assay for Inhibitors and Substrates of Cytochrome P450 2D6 (AID 891);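 further: luciferin methyl ether substrate demethylated by CYP2D6 with NADPH regeneration; on the % scale 0 is the no-effect control and ±100 the full control effect; nearly all actives have a fitted effect of over 60% in size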
Sequence of Cytochrome P450 2D6 (Homo sapiens) (P10635 whole entry, looked up): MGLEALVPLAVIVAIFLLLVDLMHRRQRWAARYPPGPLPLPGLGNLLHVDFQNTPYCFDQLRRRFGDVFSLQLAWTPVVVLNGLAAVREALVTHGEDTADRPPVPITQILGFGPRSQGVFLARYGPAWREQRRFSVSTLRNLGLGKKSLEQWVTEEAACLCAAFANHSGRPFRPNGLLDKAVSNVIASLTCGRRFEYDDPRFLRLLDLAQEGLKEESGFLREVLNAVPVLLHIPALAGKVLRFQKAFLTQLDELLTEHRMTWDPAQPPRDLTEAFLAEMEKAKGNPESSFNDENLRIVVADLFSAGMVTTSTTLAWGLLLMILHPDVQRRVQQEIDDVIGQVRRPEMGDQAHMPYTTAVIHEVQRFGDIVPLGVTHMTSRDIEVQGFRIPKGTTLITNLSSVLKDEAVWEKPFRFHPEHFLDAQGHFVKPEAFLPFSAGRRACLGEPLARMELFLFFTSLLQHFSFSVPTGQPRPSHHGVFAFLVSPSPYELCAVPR
Procedure, shortened: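 Human CYP2D6 (5 nM) with 30 uM Luciferin-ME EGE (at Km) in 100 mM KPO4, compound preincubated 10 min, then NADPH regeneration system for 60 min at room temperature. Luciferin read by luminescence; normalized to 1.43 uM quinidine.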

[11] = biological target: Muscarinic acetylcholine receptor M1 (Rattus norvegicus) (UniProt P08482); assay: qHTS Assay for Antagonists of Acetylcholine Muscarinic M1 Receptor: Kinetic Measurement of Intracellular Calcium Response (AID 943);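 further: Fluo-4 calcium signal as peak divided by basal fluorescence over 4 min; nearly all actives have a fitted effect of over 75% in size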
Sequence of Muscarinic acetylcholine receptor M1 (Rattus norvegicus) (P08482 whole entry, looked up): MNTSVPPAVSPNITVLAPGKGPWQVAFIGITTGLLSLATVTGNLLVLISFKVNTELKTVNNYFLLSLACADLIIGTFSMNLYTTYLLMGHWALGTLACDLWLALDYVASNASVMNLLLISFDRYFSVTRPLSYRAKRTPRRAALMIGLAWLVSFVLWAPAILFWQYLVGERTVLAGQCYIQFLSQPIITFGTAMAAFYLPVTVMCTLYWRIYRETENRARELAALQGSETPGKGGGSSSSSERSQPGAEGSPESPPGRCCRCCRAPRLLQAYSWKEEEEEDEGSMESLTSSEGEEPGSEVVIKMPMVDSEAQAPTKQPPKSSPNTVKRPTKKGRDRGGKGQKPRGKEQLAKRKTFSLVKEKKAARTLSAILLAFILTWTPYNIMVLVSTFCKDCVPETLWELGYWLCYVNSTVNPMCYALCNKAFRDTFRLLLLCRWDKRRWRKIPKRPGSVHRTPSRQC
Procedure, shortened: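 Intracellular calcium flux, recorded with Fluo-4 in a kinetic plate reader, served as signal; the response to carbachol at EC80 (100 nM final) was taken as maximal over minimal fluorescence after a 10 min compound pre-incubation in rat M1-CHO cells.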

[12] = biological target: Pyruvate kinase PKM (Homo sapiens) (UniProt P14618); assay: qHTS Assay for Activators of Human Muscle Pyruvate Kinase (AID 954; active means well fitted curve in the direction sought with a large enough effect, not every such curve was filed as active;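 further: 0% = uninhibited enzyme and -100% = no enzyme or full thiadiazolimine inhibition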)
Sequence of Pyruvate kinase PKM (Homo sapiens) (P14618 whole entry, looked up): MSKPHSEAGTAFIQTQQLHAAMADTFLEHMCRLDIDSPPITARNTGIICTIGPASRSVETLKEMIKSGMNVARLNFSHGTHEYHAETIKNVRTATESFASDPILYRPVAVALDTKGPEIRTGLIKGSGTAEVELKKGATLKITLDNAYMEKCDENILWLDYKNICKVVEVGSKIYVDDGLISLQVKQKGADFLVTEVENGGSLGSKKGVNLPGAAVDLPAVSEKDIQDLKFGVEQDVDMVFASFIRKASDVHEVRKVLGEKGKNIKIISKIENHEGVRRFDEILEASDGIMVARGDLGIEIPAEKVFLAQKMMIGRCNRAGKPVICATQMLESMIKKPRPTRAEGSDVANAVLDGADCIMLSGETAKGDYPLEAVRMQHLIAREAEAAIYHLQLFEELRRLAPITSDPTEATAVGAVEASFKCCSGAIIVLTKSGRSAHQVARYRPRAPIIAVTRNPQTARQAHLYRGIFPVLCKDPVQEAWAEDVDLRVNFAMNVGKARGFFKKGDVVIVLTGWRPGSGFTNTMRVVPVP
Procedure, shortened: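 Reaction: 0.1 nM purified PKM2 with 0.5 mM phosphoenolpyruvate and 0.1 mM ADP, room temperature, 1 h. Readout: luciferase-based ATP luminescence after stop reagent. Activators judged against a 0.3 nM enzyme column.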

[13] = biological target: Pyruvate kinase PKM (Homo sapiens) (UniProt P14618); assay: qHTS Assay for Inhibitors of Human Muscle Pyruvate Kinase (AID 958); settings: purified human PKM enzyme activity
Procedure, shortened: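 Enzyme was run at intermediate activity so both inhibitors and activators could be detected. ATP formed from ADP and PEP by 0.1 nM human PKM2 during a 1 h room-temperature incubation was quantified by coupled luciferase luminescence.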

[14] = biological target: Pyruvate kinase (Leishmania mexicana) (UniProt Q27686); assay: qHTS Validation Assay for Activators of Leishmania Mexicana Pyruvate Kinase (AID 959)
Procedure, shortened: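 An endpoint luciferase assay: 0.2 nM LmPYK E451W turns over 0.5 mM PEP with 0.1 mM ADP for 1 h at room temperature, pH 7.2, before PKLight addition. Values are normalized to DMSO-only wells.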

[15] = biological target: Alpha-galactosidase A (Homo sapiens) (UniProt P06280); assay: Counterscreen for Glucocerebrosidase Inhibitors: qHTS Assay for Human alpha-Galactosidase at pH 4.5 (AID 992); further: 0% is about no effect
Procedure, shortened: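 Concentration-response curves (0.7 nM to 77 uM final) were modeled with the Hill equation to give AC50. Reactions: 2 nM enzyme, 80 uM fluorogenic alpha-galactoside, pH 4.5 citric acid buffer, 20 min, room temperature.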

[16] = biological target: alpha-glucosidase (Oryza sativa, rice) (UniProt Q653V4); assay: Counterscreen for Glucocerebrosidase Inhibitors: qHTS Assay for Rice alpha-Glucosidase at pH 5.0 (AID 997);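 further: 0% = full activity with enzyme and -100% = basal without enzyme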
Procedure, shortened: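 Rice alpha-glucosidase (4 nM final) with 400 uM 4-methylumbelliferyl-alpha-D-glucopyranoside in citrate buffer pH 5.0, 20 min at room temperature, stopped at pH 10; fluorescence 365/440 nm, compounds 0.7 nM–77 uM, AC50 from Hill fits.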

[17] = qHTS Assay for Lipid Storage Modulators (AID 1519; calls by dose curve; on activity change, negative = inhibition: on the % scale 0 is the no-effect control and ±100 the full control effect); settings: Drosophila S3 cells, BODIPY lipid droplet/cell ratio, laser cytometry, cells loaded with oleic acid
Procedure, shortened: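 Cells seeded at 5,000 per well were treated with compounds over a concentration series and loaded with oleic acid (400 uM, as added). Lipid droplet fluorescence (488 nm excitation, 500-530 nm channel) was read by laser-scanning cytometry and normalized to 20 uM Triacsin C.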

[18] = biological target: DNA repair nuclease/redox regulator APEX1 (Homo sapiens) (UniProt P27695); assay: qHTS Validation Assay for Inhibitors of the Human Apurinic/apyrimidinic Endonuclease 1 (APE1) (AID 1705;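 further: TAMRA fluorescence gain over two minutes as APE1 cuts a quenched THF abasic duplex; on the % scale 0 is the no-effect control and ±100 the full control effect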)
Sequence of DNA repair nuclease/redox regulator APEX1 (Homo sapiens) (P27695 whole entry, looked up): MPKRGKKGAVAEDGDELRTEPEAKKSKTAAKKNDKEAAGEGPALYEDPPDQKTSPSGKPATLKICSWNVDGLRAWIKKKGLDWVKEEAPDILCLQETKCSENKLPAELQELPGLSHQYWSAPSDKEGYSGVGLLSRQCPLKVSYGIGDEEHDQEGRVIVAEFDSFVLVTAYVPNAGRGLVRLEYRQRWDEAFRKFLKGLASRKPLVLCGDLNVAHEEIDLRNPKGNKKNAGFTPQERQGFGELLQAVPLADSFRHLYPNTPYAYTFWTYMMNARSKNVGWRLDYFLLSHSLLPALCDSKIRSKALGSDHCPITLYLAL
Procedure, shortened: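 Substrate: 50 nM final fluorophore/quencher THF-abasic duplex. Enzyme preincubated with compounds 15 min, RT. Progress derived from fluorescence difference, third minus first kinetic read.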

[19] = Counterscreen for APE1 Inhibitors: Fluorescent Dye Displacement Validation Assay (AID 1707);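 further: plate controls were ThO with dsDNA and no compound for no effect and ThO without dsDNA for full effect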
Procedure, shortened: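 Assay buffer: Tris-HCl pH7.5 with 50mM NaCl, 2 mM MgCl2, 0.01% Tween-20. Dye 250 nM, duplex 50 nM final. Readout: decrease in ThO endpoint fluorescence, 480 nm excitation, 540 nm emission.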

N#C/C(=C\c1ccc(O)c(O)c1)C(=O)Nc1ccccc1
inactive: activity change, negative = inhibition [2] 6.23% | Potency [3] > 46 µM | Potency [4] > 46 µM | Potency [6] | outcome [7] | Potency [8] | Potency [9] | Potency [10] | Potency [11] | outcome [12] | Potency [14] | outcome [15] | outcome [16] | activity change, negative = inhibition ([17]; at 57.5 µM (top of the series)) -21.4% | Potency [18] | Potency [19]
active: Potency [1] 2 µM and 501 nM | Potency [5] 12.6 µM | Potency [13] 25.1 µM
-56.6%: max response ([17]; measured here: cell count channel max response)
-66.1%: max response ([17]; measured here: lipid channel max response)
